Laboratory results reported in the supplement of paper PMC7866885, “A novel bicyclic 2,4-diaminopyrimidine inhibitor of Streptococcus suis dihydrofolate reductase” (PeerJ, 2021).
± gives the standard deviation.

These compounds were tested on Streptococcus suis HE06 (assay: percent growth relative to DMSO control; higher = less growth inhibition). Conditions: 10 µM; incubation time 18 h.
Description: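 CLSI broth microdilution: 5x10^4 CFU of Streptococcus suis (strain P1/7 or HE06) incubated with 10 µM Pathogen Box compound in cation-adjusted Mueller Hinton broth, 37 °C, 5% CO2, 18 h. Growth read as OD600 and expressed as percent of the DMSO-treated control (100%); mean ± SD of three independent experiments.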
For `CCOc1ccc(OCC(=O)Nc2cc(C)cc(C)c2)cc1`, the percent growth was 96.3 ± 4.6%.
`CCN(CC)CCCN1CCN(C(=O)c2cccc(-c3noc(C(F)(F)F)n3)c2)CC1` was tested, and the percent growth was 90.3 ± 14%.
`COc1cccc(-c2cc3c(Nc4cccnc4)nccc3[nH]2)c1` gave a percent growth of 226 ± 230%.
`CNC(=O)c1cc(S(=O)(=O)N2CCN(c3ccccn3)CC2)cs1` was tested, and the percent growth was 79.7 ± 12%.
Work on `NCC(c1cccs1)S(=O)(=O)c1ccccc1` (stereo not drawn) yielded a percent growth of 111 ± 30%.
For `O=C(Nc1ccc(F)c(-c2nc3cc(-c4ccccc4)cnc3[nH]2)c1)N1CCCC1`, the percent growth was 99.7 ± 36%.
`COc1ccc(OC(C)C(=O)Nc2ccc(Cl)cc2C)cc1` (stereo not drawn) gave a percent growth of 107 ± 13%.
`COc1ccc(OC)c(NCc2ccc3nc(N)nc(N)c3c2Cl)c1` was tested, and the percent growth was 4.05 ± 6.3%.
Compound `O=C1COCc2ccc(Br)cc2N1Cc1ccc(C(F)(F)F)cc1` has a percent growth of 84.3 ± 26%.
For `Nc1ccc(C(=O)Nc2ccc(-c3nc4ccccc4o3)cc2)cc1`, the percent growth was 105 ± 4.4%.
`COc1cccn2c(C(=O)N3CCCCC3)c(C(F)(F)F)nc12` gave a percent growth of 111 ± 22%.
Work on `CC(C)(C)c1cnc(NC(=O)c2ccccc2O)s1` yielded a percent growth of 19.7 ± 28%.
With `CO[C@H]1/C=C/O[C@@]2(C)Oc3c(C)c(O)c4c(O)c(/c(=C/NN5CCN(C)CC5)c(O)c4c3C2=O)=N\C(=O)/C(C)=C\C=C/[C@H](C)[C@H](O)[C@@H](C)[C@@H](O)[C@@H](C)[C@H](OC(C)=O)[C@@H]1C` the percent growth was 4.41 ± 2.2%.
Work on `O=C(NCCc1ccccc1)c1cc(-c2cccnc2)cnc1NCC1CC1` yielded a percent growth of 88.2 ± 20%.
`Cc1nn2c(=O)c3c([nH]c2c1-c1ccc(Cl)cc1)CCCC3` gave a percent growth of 0.386 ± 8.7%.
Compound `NC(=O)c1cc(Br)ccc1OCCOc1ccccc1` has a percent growth of 85.2 ± 9.9%.
`O=C(COc1cccc(F)c1)Nc1nc(-c2ccccn2)cs1` showed a percent growth of -0.0745 ± 0.086%.
`COC(=O)c1c(NC(=O)c2cc3ccccc3oc2=O)sc2c1CCN(Cc1ccccc1)C2` gave a percent growth of 84.2 ± 11%.
Compound `c1ccc(Oc2ccc(-c3cc(C4CCOCC4)[nH]n3)cc2)cc1` has a percent growth of 59.7 ± 17%.
`COc1ccc(C2=NN(C3CCCCCC3)C(=O)C2(C)C)cc1OCCCCOc1ccc(-c2nn[nH]n2)cc1` was tested, and the percent growth was 2.58 ± 3.1%.
`CCc1nc2ccc(C(=O)NCc3ccc4c(c3)OCO4)cn2c1N(C)Cc1cccs1` was tested, and the percent growth was 122 ± 67%.
`CC(C(=O)Nc1ccc2oc(-c3ccncc3)nc2c1)c1ccccc1` (stereo not drawn) gave a percent growth of 81.1 ± 11%.
With `Nc1ncc(-c2ccc(C(F)(F)F)nc2)cc1-c1ccc(C(F)(F)F)nc1` the percent growth was 98.8 ± 13%.
Work on `Nc1ncnc2[nH]nc(Cc3cccc4ccccc34)c12` yielded a percent growth of 104 ± 35%.
Work on `O=S(=O)(c1ccc(Cl)cc1)N1CCN(C(=S)NCc2ccco2)CC1` yielded a percent growth of 93.7 ± 22%.
`CCc1ccc(S(=O)(=O)Nc2cc(CN3CCN(CCC(C)C)CC3)ccc2C)cc1` was tested, and the percent growth was 95.7 ± 12%.
In the case of `O=C(NCCc1ccn(-c2ccccc2)n1)C1CCCCC1`, the percent growth is reported as 97.3 ± 2.1%.
For `Cc1cc(C(=O)Nc2cnn(Cc3ccc(Cl)cc3Cl)c2)no1`, the percent growth was 94.2 ± 5.5%.
For `O=C1Nc2ccc(Br)cc2C12NCCc1c2[nH]c2ccccc12` (stereo not drawn), the percent growth was 94.7 ± 15%.
Compound `NS(=O)(=O)c1cncc(-c2ccc3nccc(-c4cn[nH]c4)c3n2)c1` has a percent growth of 102 ± 33%.
With `CCc1ccc(C(NCc2nc(N)nc(N(C)C)n2)C(C)C)cc1` (stereo not drawn) the percent growth was 12.8 ± 16%.
Compound `Nc1nc2ccc(-c3cncc(Oc4ccc(F)cc4)c3)cc2[nH]1` has a percent growth of 91.8 ± 11%.
For `CCc1ccc([C@@H]2C[C@H](C(F)(F)F)n3ncc(C(=O)NCc4ccc(OC)cc4)c3N2)cc1`, the percent growth was 92.3 ± 12%.
In the case of `CCOC(=O)NC(=O)c1ccsc1NC(=O)c1nc2ccccc2s1`, the percent growth is reported as 0.167 ± 0.2%.
In the case of `FC(F)(F)c1cc(NCCc2ccccc2)nc(-c2ccccn2)n1`, the percent growth is reported as 1.92 ± 3.3%.
`CC[P](CC)(CC)=[Au][S][C@H]1O[C@@H](COC(C)=O)[C@H](OC(C)=O)[C@@H](OC(C)=O)[C@@H]1OC(C)=O` was tested, and the percent growth was 4.65 ± 3%.
Work on `Nc1cccnc1Nc1ccc(Cl)cc1` yielded a percent growth of 94.6 ± 4.4%.
With `O=C(Nc1nnc(-c2ccc(Cl)s2)o1)c1ccc(Cl)s1` the percent growth was 1.06 ± 1.1%.
